{"source": "PubChem BioAssay", "key": {"[1]": {"biological_target": "Albumin (Bos taurus) (UniProt P02769)", "sequence (P02769 whole entry, looked up)": "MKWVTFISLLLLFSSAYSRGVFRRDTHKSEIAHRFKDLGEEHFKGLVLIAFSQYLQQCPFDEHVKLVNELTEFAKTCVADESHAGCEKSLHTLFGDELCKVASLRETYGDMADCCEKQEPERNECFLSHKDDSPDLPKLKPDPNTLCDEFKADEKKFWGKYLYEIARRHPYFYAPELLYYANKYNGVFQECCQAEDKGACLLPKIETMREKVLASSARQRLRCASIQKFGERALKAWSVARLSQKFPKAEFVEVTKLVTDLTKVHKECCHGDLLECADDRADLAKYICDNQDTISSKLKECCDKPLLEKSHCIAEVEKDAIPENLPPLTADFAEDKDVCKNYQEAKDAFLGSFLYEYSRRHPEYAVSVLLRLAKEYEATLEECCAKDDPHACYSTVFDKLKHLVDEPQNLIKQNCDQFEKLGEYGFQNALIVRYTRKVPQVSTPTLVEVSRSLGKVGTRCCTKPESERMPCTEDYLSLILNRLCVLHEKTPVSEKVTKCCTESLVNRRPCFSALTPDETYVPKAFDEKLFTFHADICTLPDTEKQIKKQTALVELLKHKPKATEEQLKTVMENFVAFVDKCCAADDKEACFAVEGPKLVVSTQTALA", "assay": "compounds binding labelled BSA control protein – biochemical, small-molecule microarray, Alexa647 label, 635/667 nm fluorescence, artefact control for SMM control protein annotation, profiling panel (AID 1118);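 note: score merges 667 nm emission intensity and signal-to-noise per printed compound spot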", "settings": "BSA-A647 binding, fluorescence 635 nm, higher = more signal"}, "[2]": {"assay": "probe aXIP binding to arrayed compounds – biochemical, NeuroSMM set, 635/667 nm fluorescence, primary screen (AID 1119);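 note: probe is the protein aXip251-270 applied at 1 µg/mL to compound-printed slides; binding of probe to printed compounds measured as 667 nm fluorescence plus signal to noise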", "settings": "small-molecule microarray, higher = more signal, called active from +8 up or from −8 down"}, "[3]": {"assay": "probe aNOTCH3 binding on compound microarray – biochemical, small-molecule microarray, 635/667 nm fluorescence, primary screen (AID 1120);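 note: probe is a biotin-tagged antibody raised against NOTCH3 rather than NOTCH3 protein; score merges spot fluorescence near 667 nm with spot signal to noise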", "settings": "higher = more signal"}, "[4]": {"assay": "probe aNOTCH2 binding on compound microarray – biochemical, small-molecule microarray, 635/667 nm fluorescence, primary screen (AID 1121);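 note: score merges feature fluorescence read at 667 nm with its signal to noise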", "settings": "higher = more signal"}, "[5]": {"biological_target": "Carbonic anhydrase 2 (Homo sapiens) (UniProt P00918)", "assay": "compounds binding carbonic anhydrase 2 – biochemical, small-molecule microarray, Alexa647-labelled CAII, profiling panel (AID 1122)", "settings": "CAII-A647 binding fluorescence, higher = more signal"}, "[6]": {"assay": "COS7 lysate on small-molecule microarray, probe aHis, 635 nm (AID 1123);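 note: z-score combines 667nm fluorescence intensity with signal-to-noise per printed compound spot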", "settings": "COS7 cell lysate, fluorescence, higher = more signal"}, "[7]": {"assay": "probe aLAP1 signal on lysate-treated microarray – cell lysate, small-molecule microarray, COS7 lysate, primary screen (AID 1124);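 note: lysate comes from COS7 cells expressing LAP1 and is applied at 0.3 µg/mL; score merges spot fluorescence near 667 nm with signal-to-noise over triplicate slides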", "settings": "probe aLAP1, fluorescence, higher = more signal"}, "[8]": {"test_system": "Sam68 (KHDRBS1)", "assay": "compounds binding KHDRBS1 protein – biochemical, small-molecule microarray, 635 nm fluorescence, primary screen (AID 1125);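 note: score merges 667 nm channel intensity with signal to noise over triplicate slides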", "settings": "higher = more signal"}, "[9]": {"test_system": "Chordin-like protein 2 (CHRDL2)", "assay": "compounds binding chordin-like 2 – biochemical, small-molecule microarray, 635 nm fluorescence, primary screen (AID 1126);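 note: printed compound slides probed with Chrdl2 protein at 4 µg/mL for 1 h at 4 C; score merges 667 nm emission intensity with signal to noise over three replicate slides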", "settings": "fluorescence 635 nm, higher = more signal"}, "[10]": {"biological_target": "Concanavalin-A (Canavalia ensiformis) (UniProt P02866)", "sequence (P02866 whole entry, looked up)": "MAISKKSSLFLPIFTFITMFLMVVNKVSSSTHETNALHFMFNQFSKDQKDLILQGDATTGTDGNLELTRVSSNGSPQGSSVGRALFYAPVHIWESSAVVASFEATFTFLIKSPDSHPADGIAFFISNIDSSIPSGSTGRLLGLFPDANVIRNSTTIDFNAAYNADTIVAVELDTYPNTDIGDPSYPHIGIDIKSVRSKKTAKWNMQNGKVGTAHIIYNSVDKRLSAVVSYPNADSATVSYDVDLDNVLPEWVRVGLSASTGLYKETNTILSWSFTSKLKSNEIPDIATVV", "assay": "compounds binding concanavalin A lectin – biochemical, small-molecule microarray, Alexa647 label, 635 nm, artefact control for SMM control protein annotation, primary screen (AID 1127);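 note: z combines 667 nm emission intensity with signal-to-noise across three replicate slides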", "settings": "ConA-A647 binding fluorescence, higher = more signal"}, "[11]": {"assay": "compounds binding Alexa647 anti-His antibody – biochemical, small-molecule microarray, 635 nm fluorescence, artefact control for SMM control protein annotation, primary screen (AID 1128);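 note: score merges feature fluorescence with signal-to-noise for each printed compound spot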", "settings": "higher = more signal"}, "[12]": {"test_system": "Human papillomavirus type 1a E7 protein (residues 1-88)", "assay": "HPV1a E7 small-molecule binders, primary screen, biochemical, small-molecule microarray, residues 1-88, 635 nm (AID 1129)", "settings": "small-molecule microarray binding, fluorescence 635 nm; higher = more signal"}, "[13]": {"biological_target": "Focal adhesion kinase 1 (Homo sapiens) (UniProt Q05397)", "sequence (Q05397 whole entry, looked up)": "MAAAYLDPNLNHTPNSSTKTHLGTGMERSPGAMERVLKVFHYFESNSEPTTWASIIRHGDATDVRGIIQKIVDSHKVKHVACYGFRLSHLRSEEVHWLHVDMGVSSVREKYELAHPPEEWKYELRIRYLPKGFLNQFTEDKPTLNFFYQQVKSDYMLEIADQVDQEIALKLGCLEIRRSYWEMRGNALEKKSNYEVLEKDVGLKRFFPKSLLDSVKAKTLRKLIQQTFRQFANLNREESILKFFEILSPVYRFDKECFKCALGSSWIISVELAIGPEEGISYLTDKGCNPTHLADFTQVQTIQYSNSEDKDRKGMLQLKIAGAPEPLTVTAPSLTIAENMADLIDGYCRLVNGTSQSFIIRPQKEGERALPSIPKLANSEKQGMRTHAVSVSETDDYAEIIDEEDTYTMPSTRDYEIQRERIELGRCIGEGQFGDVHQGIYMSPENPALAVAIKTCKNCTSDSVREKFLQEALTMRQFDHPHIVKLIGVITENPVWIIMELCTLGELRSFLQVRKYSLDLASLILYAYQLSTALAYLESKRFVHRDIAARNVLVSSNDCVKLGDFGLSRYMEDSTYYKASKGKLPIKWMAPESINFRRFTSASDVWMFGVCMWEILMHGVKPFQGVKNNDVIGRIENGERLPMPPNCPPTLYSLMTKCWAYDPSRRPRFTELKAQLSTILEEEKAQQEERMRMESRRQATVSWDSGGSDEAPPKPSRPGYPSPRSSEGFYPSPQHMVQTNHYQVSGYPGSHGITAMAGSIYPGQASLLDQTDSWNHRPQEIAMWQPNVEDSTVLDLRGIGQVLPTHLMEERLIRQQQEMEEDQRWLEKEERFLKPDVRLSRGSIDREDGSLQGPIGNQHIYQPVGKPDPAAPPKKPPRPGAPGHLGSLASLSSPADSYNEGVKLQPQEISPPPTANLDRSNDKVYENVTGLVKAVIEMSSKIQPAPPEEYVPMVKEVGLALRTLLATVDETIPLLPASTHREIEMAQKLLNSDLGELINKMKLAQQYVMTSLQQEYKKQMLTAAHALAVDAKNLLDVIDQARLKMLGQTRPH", "assay": "PTK2 protein binding on printed compound slides – biochemical, small-molecule microarray, 635/667 nm fluorescence, BSA, DTT, primary screen (AID 1130);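 note: composite of spot emission at 667 nm and signal to noise over triplicate slides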", "settings": "635 nm fluorescence, higher = more signal"}, "[14]": {"test_system": "Fibrinogen (Alexa647-labelled)", "assay": "Alexa647-fibrinogen binding to printed small molecules – biochemical, small-molecule microarray, 635/667 nm fluorescence, artefact control for SMM control-protein annotation, profiling panel (AID 1131);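 note: z-score merges 667 nm fluorescence with per-spot signal-to-noise over triplicate slides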", "settings": "fibrinogen-A647 binding fluorescence, higher = more signal"}, "[15]": {"biological_target": "Follistatin (Homo sapiens) (UniProt P19883)", "sequence (P19883 whole entry, looked up)": "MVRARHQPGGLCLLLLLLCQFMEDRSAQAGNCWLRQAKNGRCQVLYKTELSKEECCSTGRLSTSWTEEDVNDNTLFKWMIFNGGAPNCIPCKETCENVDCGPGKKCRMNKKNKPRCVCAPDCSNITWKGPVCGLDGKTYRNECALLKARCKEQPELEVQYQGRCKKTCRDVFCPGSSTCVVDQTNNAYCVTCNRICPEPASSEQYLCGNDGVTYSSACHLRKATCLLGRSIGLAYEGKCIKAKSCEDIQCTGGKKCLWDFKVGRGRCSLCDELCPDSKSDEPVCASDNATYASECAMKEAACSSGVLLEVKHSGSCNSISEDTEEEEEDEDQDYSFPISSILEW", "assay": "FST protein binding to printed compounds – biochemical, small-molecule microarray, 635/667 nm fluorescence, primary screen (AID 1132)", "settings": "635 nm fluorescence, higher = more signal"}, "[16]": {"biological_target": "Fibroblast growth factor 2 (Homo sapiens) (UniProt P09038)", "sequence (P09038 whole entry, looked up)": "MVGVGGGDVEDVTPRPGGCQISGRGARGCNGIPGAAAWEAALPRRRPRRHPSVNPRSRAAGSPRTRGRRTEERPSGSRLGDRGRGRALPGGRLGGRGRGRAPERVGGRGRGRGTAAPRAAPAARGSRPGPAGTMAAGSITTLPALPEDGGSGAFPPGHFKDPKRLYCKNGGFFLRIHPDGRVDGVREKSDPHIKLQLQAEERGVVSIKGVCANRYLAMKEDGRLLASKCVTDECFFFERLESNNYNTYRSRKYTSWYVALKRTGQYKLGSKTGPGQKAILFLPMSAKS", "assay": "basic fibroblast growth factor binding to printed compounds – biochemical, small-molecule microarray, 635/667 nm fluorescence, primary screen (AID 1133)", "settings": "FGF2, fluorescence 635/667, higher = more signal"}, "[17]": {"assay": "JC-1 mitochondrial potential readout, lung cancer cells – cell-based, A549, JC-1 fluorescence, basal, 24 h, 100 nL, profiling panel (AID 1138);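 note: A549 lung adenocarcinoma cells under basal conditions with no added stimulus; test concentration not given here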", "settings": "higher = more signal"}, "[18]": {"test_system": "Lefty1", "assay": "Lefty1 protein binding to printed compounds – biochemical, small-molecule microarray, 635/667 nm fluorescence, primary screen (AID 1139)", "settings": "fluorescence 635/667, higher = more signal"}, "[19]": {"test_system": "wheat germ agglutinin (Triticum aestivum), Alexa647-labelled", "assay": "Alexa647-WGA lectin binding to printed small molecules – biochemical, small-molecule microarray, 635/667 nm fluorescence, artefact control for SMM control-protein annotation, profiling panel (AID 1140);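 note: score merges 667 nm feature emission with signal to noise over triplicate slides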", "settings": "WGA-A647 binding, 635 nm fluorescence, higher = more signal"}, "[20]": {"biological_target": "Luciferin 4-monooxygenase (Photinus pyralis) (UniProt P08659)", "sequence (P08659 whole entry, looked up)": "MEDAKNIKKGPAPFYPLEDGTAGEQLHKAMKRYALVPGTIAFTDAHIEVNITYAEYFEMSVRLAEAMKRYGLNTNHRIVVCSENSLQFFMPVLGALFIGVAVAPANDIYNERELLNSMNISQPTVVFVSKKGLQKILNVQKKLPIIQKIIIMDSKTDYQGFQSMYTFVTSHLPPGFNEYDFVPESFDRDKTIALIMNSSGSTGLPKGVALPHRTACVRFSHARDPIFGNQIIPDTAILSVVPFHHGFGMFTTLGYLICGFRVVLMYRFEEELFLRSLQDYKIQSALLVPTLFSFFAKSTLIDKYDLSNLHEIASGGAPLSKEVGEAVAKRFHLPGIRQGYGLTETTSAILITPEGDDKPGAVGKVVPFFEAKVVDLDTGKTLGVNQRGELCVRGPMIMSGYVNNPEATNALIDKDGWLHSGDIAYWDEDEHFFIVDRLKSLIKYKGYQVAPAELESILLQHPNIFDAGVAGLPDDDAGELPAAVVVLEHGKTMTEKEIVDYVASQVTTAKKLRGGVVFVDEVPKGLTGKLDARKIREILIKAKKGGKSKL", "assay": "inhibition of purified Photinus pyralis luciferase – biochemical, luminescence, purified enzyme, 2006 set, primary screen (AID 1141);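 note: cell-free assay with purified firefly luciferase at 100 ng per well in PBS; test concentration not given here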", "settings": "purified firefly luciferase, SteadyGlo luminescence, 30 min; higher = more signal, called active from +8 up or from −8 down"}}, "note": "Calls of active or inactive are those of the source."}
{"compound": "COc1ccc(OC[C@@H](CO)OC)cc1", "values": [{"measurement": "composite z-score", "setting": "[1]", "result": -0.151}, {"measurement": "composite Z-score", "setting": "[2]", "result": "0.675 (inactive)"}, {"measurement": "composite z-score", "setting": "[3]", "result": -0.0865}, {"measurement": "composite z-score", "setting": "[4]", "result": -0.118}, {"measurement": "composite z-score", "setting": "[5]", "result": -0.148}, {"measurement": "composite z-score", "setting": "[6]", "result": -0.206}, {"measurement": "composite z-score", "setting": "[7]", "result": -0.295}, {"measurement": "composite z-score", "setting": "[8]", "result": 0.14}, {"measurement": "composite z-score", "setting": "[9]", "result": 0.175}, {"measurement": "composite z-score", "setting": "[10]", "result": 0.0261}, {"measurement": "composite z-score", "setting": "[11]", "result": 0.324}, {"measurement": "composite z-score", "setting": "[12]", "result": 0.0896}, {"measurement": "composite z-score", "setting": "[13]", "result": 0.172}, {"measurement": "composite z-score", "setting": "[14]", "result": 0.227}, {"measurement": "composite z-score", "setting": "[15]", "result": 0.649}, {"measurement": "composite z-score", "setting": "[16]", "result": 0.205}, {"measurement": "z-score", "setting": "[17]", "result": 0.754}, {"measurement": "composite z-score", "setting": "[18]", "result": 0.356}, {"measurement": "composite z-score", "setting": "[19]", "result": -0.254}, {"measurement": "z-score", "setting": "[20]", "result": "-0.531 (inactive)"}]}
{"compound": "COC(=O)[C@H](C)NC(=O)CCC1CC(OC(=O)NCCc2ccc(F)cc2)CC2(CCCC(COC(=O)NCCOc3ccccc3)O2)O1", "note": "(stereo not given in full)", "values": [{"measurement": "composite z-score", "setting": "[1]", "result": 0.752}, {"measurement": "composite Z-score", "setting": "[2]", "result": "0.59 (inactive)"}, {"measurement": "composite z-score", "setting": "[3]", "result": -0.029}, {"measurement": "composite z-score", "setting": "[4]", "result": -0.0921}, {"measurement": "composite z-score", "setting": "[5]", "result": 0.282}, {"measurement": "composite z-score", "setting": "[6]", "result": 1.21}, {"measurement": "composite z-score", "setting": "[7]", "result": -0.0401}, {"measurement": "composite z-score", "setting": "[8]", "result": 1.31}, {"measurement": "composite z-score", "setting": "[9]", "result": 1.03}, {"measurement": "composite z-score", "setting": "[10]", "result": 1.02}, {"measurement": "composite z-score", "setting": "[11]", "result": 0.989}, {"measurement": "composite z-score", "setting": "[12]", "result": 1.16}, {"measurement": "composite z-score", "setting": "[13]", "result": 0.821}, {"measurement": "composite z-score", "setting": "[14]", "result": 0.659}, {"measurement": "composite z-score", "setting": "[15]", "result": 0.826}, {"measurement": "composite z-score", "setting": "[16]", "result": 0.307}, {"measurement": "z-score", "setting": "[17]", "result": 1.08}, {"measurement": "composite z-score", "setting": "[18]", "result": 1.41}, {"measurement": "composite z-score", "setting": "[19]", "result": 0.309}, {"measurement": "z-score", "setting": "[20]", "result": "0.549 (inactive)"}]}
